According to PubChem BioAssay (NCI):
The panel holds about 79,000 compounds, 15% with a hit somewhere; the sample as a whole holds those more often. Rule as the data show it: active = growth inhibition above about 70%; inactive = the rest.

What was measured:
[1] = NCI Yeast Anticancer Drug Screen. Data for the rad50 strain (AID 155);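 also: 0% = growth of vehicle-only cultures of the same strain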; details: S. cerevisiae rad50 strain growth inhibition; at 50.0 µM; active compounds read high
Summary of the method: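 Readout: growth inhibition relative to vehicle-treated cultures. Compound exposure was carried out in a genetically defined yeast strain deficient in DNA damage repair.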

[2] = NCI Yeast Anticancer Drug Screen. Data for the mec2-1 strain (AID 157); details: S. cerevisiae mec2-1 strain, at 50.0 µM, active compounds read high
Summary of the method: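 Readout is yeast growth inhibition, normalised to vehicle-treated controls, in the mec2-1 strain exposed to compound.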

[3] = NCI Yeast Anticancer Drug Screen. Data for the sgs1 mgt1 strain (AID 161);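 also: 0% = growth of cultures given vehicle only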; details: S. cerevisiae sgs1 mgt1 strain, at 50.0 µM, active compounds read high
Summary of the method: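 Growth of a repair-deficient yeast mutant was monitored after compound treatment and expressed as inhibition relative to vehicle-treated cultures.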

[4] = NCI Yeast Anticancer Drug Screen. Data for the cln2 rad14 strain (AID 165);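 also: 0% = growth equal to vehicle treated cultures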; details: S. cerevisiae cln2 rad14 strain, at 50.0 µM, active compounds read high
Summary of the method: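 Relative to vehicle controls, growth inhibition of compound-treated cln2 rad14 yeast was recorded.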

[5] = NCI Yeast Anticancer Drug Screen. Data for the bub3 strain (AID 167); details: S. cerevisiae bub3 mutant strain, at 50.0 µM, active compounds read high
Summary of the method: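 Readout: yeast growth inhibition, expressed relative to vehicle-only wells. The test organism is a mutant strain from a panel with lesions in DNA repair or checkpoint genes.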

[6] = NCI Yeast Anticancer Drug Screen. Data for the mlh1 rad18 strain (AID 175); details: S. cerevisiae mlh1 rad18 strain growth inhibition; at 50.0 µM; active compounds read high
Summary of the method: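 Test agents were incubated with a yeast strain of defined genotype (DNA damage repair defect). Inhibition of growth was derived by comparison with vehicle-exposed cultures.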

Measured: growth inhibition

CC(=O)c1sc2c(c1OC(=O)c1ccc(Cl)cc1Cl)c(=O)n(-c1ccccc1)c(=S)n2-c1ccccc1
inactive: [1] -3.95% | [2] -23.3% | [3] -19.4% | [4] -5.65% | [5] -6.55% | [6] -3.85%

Cc1ccc(/C=C2\SC(=S)N(c3ccc(F)cc3)C2=O)o1
inactive: [1] 14.7% | [2] 10.9% | [3] 28.4% | [4] 17.4% | [5] 15.8% | [6] 23.9%

C=C1CC/C=C(\C)C(=O)C[C@@H]2[C@@H]1CC2(C)C
inactive: [1] 5.85% | [2] 11.8% | [3] 20.2% | [4] 18.6% | [5] 15.3% | [6] -43.1%

CC1NC(=O)NC1CCCCCC(=O)O (configuration not stated)
inactive: [1] 8.3% | [2] 11.4% | [3] 13.8% | [4] 12.5% | [5] 4.6% | [6] 17.3%

O=C(O)CCC(=O)OC(C1CO1)C(OC(=O)CCC(=O)O)C1CO1 (configuration not stated)
inactive: [1] -0.85% | [2] -16.5% | [3] -7.3% | [4] 3.3% | [5] -11.6% | [6] -44.7%

C/C(=C\c1cc(Cl)ccc1OCC(=O)O)[N+](=O)[O-]
inactive: [1] 38.1% | [2] 56.1% | [3] 44.5% | [4] 26.9% | [5] 40.8% | [6] 56.2%

C/C(=N/NC(N)=O)c1ccco1
inactive: [1] 1.1% | [2] -1.05% | [3] -3.55% | [4] -2% | [5] 1.95% | [6] -3.55%

O=C(CCl)N1CCN(C/C=C/c2ccccc2)CC1
inactive: [1] 8.15% | [2] -0.05% | [3] 19.1% | [4] -3.95% | [5] 39.9% | [6] 28.5%

CC(C)(N)COS(=O)(=O)O
inactive: [1] -14.6% | [2] -14.1% | [3] -7.95% | [4] -6.9% | [5] 9.25% | [6] -14.1%

Nc1ccc(CC(=O)O)c(N)c1
inactive: [1] 0.55% | [2] -7.8% | [3] -4.6% | [4] -6.25% | [5] 4.6% | [6] -0.4%

O=[N+]([O-])c1ccccc1S(=O)c1ccccc1[N+](=O)[O-]
inactive: [1] 16.1% | [2] 21.6% | [3] 34.3% | [4] 20.9% | [5] 39.2% | [6] 14.7%

Cc1cc(=O)cc(C)n1-c1ccccc1
inactive: [1] 11.9% | [2] -5.75% | [3] -15.4% | [4] 0.25% | [5] 12.1% | [6] 19.2%

COc1cccc(/C=N/NC(=S)NC2CC3CCC2C3)c1O (configuration not stated)
inactive: [1] -21.6% | [2] -33.1% | [3] -3.4% | [4] -9.9% | [5] -13.9% | [6] -3.5%

Cc1cc(C(C)(C)C)cc(C)c1Br
inactive: [1] -1.85% | [2] -0.85% | [3] -9.25% | [4] -15.3% | [5] 0.15% | [6] -1.65%

CC1(C(N)=O)CCC(C(=O)O)C1(C)C (configuration not stated)
inactive: [1] 10.3% | [2] -3.45% | [3] 14.4% | [4] -29.9% | [5] -3.45% | [6] 8.15%

CC(C)(C)n1nc(C2CC2)c(Br)c1NC(=O)c1ccccc1F
inactive: [1] -6.6% | [2] -12.2% | [3] 8.7% | [4] 3.25% | [5] 5.55% | [6] 10.9%

CC1(C(=O)O)NC(C(=O)O)Cc2c1[nH]c1ccccc21 (configuration not stated)
inactive: [1] 26.5% | [2] -13.2% | [3] 3.15% | [4] 3.65% | [5] 32.4% | [6] 13.3%

O=S(=O)(O)C(Nc1ccccc1)c1ccccc1 (configuration not stated)
inactive: [1] -4.35% | [2] -27.7% | [3] 9.5% | [4] -0.25% | [5] 16% | [6] -11.6%

CC(=O)OCC1OC(OC2=C(CC=C(C)C)C(=O)c3ccccc3C2=O)C(OC(C)=O)C(OC(C)=O)C1OC(C)=O (configuration not stated)
inactive: [1] -7.2% | [2] 3.85% | [3] -17.4% | [4] -15% | [5] -12.7% | [6] -6.6%

O=C1OC(c2ccc(F)cc2)CC1CN1CCOCC1 (configuration not stated)
inactive: [1] 0.45% | [2] 12.6% | [3] 30.6% | [4] 27.3% | [5] 24.3% | [6] 38.5%

O=c1[nH]cc(Cl)cc1O
inactive: [1] -0.15% | [2] -3.3% | [3] -1.35% | [4] -40.9% | [5] 13.2% | [6] 4.9%

O=[N+]([O-])c1cccc(C(F)(F)F)c1
inactive: [1] -3.9% | [2] -12.1% | [3] -9.1% | [4] -23.9% | [6] -9.85%

C[N+](C)(C)C(=O)c1ccccc1
inactive: [1] 21.6% | [2] 21.4% | [3] 22.1% | [4] 11.1% | [6] 46.6%

COc1cc(C(=O)NC(=S)Nc2ccc3ccccc3c2)cc(OC)c1OC
inactive: [1] 11.3% | [2] 2.6% | [3] 6.25% | [4] -6.15% | [6] 13.1%

COc1cc(C2NC(=O)C(C#N)=C(Nc3cccc(C)c3)S2)ccc1O (configuration not stated)
inactive: [1] -2.7% | [2] -18.8% | [3] 13.4% | [4] 1% | [6] -16.9%

O=c1[nH]n(-c2ccccc2)c(=O)cc1Cl
inactive: [1] -0.9% | [2] 2.25% | [3] -4% | [4] -0.3% | [5] 3.55% | [6] 2%

Cc1cc(=O)n(-c2ccc(F)cc2)[nH]1
inactive: [1] -5.15% | [2] -14.1% | [3] 22.1% | [4] 2.8% | [6] 12.1%

Cc1cc(C)cc(NCCC#N)c1
inactive: [1] 15.5% | [2] -32.5% | [3] 18.4% | [4] -1.75% | [6] -17.4%

CCCCC(O)c1ccccc1 (configuration not stated)
inactive: [1] -16.6% | [2] -4.15% | [3] -24.7% | [4] -21.8% | [6] 6.8%

CC(C)C(C#N)(C(C)C)C(C)C
inactive: [1] 23.3% | [2] 15.4% | [3] 4% | [4] -29.6% | [6] 22.4%

O=C1N(C[P+](c2ccccc2)(c2ccccc2)c2ccccc2)CCCN1C[P+](c1ccccc1)(c1ccccc1)c1ccccc1
inactive: [1] 17.4% | [2] 7.4% | [3] 3.55% | [4] 14.9% | [6] 12.3%

Cc1cc(OCCO)cc(C)c1Cl
inactive: [1] -20.9% | [2] -65.8% | [3] -16.4% | [4] 2.35% | [6] -12.3%

CC1C(=O)c2ccccc2CC1C(=O)O (configuration not stated)
inactive: [1] -1.6% | [2] -15.6% | [3] 7.8% | [4] -22.2% | [6] -21%

NC(C(=O)O)C(O)c1ccco1 (configuration not stated)
inactive: [1] 6.6% | [2] -0.1% | [3] 3.95% | [4] 13.8% | [6] 6.75%
